Assay results published in PubChem BioAssay AID623980 (National Center for Advancing Translational Sciences (NCATS), 2012).
Some of the results follow. Calls of active or inactive are those of the source. Calls follow the shape of the dose curve; as a rule, active = well fitted curve in the direction sought with a large enough effect; inactive = no such curve, though single readings can be large or run the other way.

Test: qHTS for Inhibitors of mutant isocitrate dehydrogenase 1 (IDH1): Cherrypicks Autofluorescence Interference
Conditions: Resorufin detection reagent fluorescence interference, cell-free; series mostly up to 51.2 µM
Description: Readout Interference Assay for Inhibitors of IDH1 R132H and WT IDH1 Malignant glioblastomas (WHO grade IV), including primary and secondary glioblastomas, are among the most lethal with a median survival of one year, and unfortunately they are also the most prevalent type of brain tumors. By and large the standard of care of gliomas remains the use of the oral alkylating agent temozolomide and radiotherapy following surgical tumor resection. There is an urgent unmet medical need for novel therapeutics for gliomas. IDH mutations occur in up to 70% of grade II-IV secondary glioblastomas, and IDH1 R132H is the most prevalent mutation. […] Wild-type (WT) IDH1 catalyzes the conversion of isocitrate to a-ketoglutarate with the concomitant reduction of NADP+ to NADPH. In contrast, IDH1 R132H catalyzes the conversion of -ketoglutarate to 2-hydroxyglutarate (2-HG) with the concomitant oxidation of NADPH to NADP+ [5]. Recently, a second significant advancement for the field was the finding that IDH is an oncogene, and that its metabolic product 2-HG may contribute to the pathogenesis of IDH-mutated cancers. […] Although this link to cancer is tantalizing, the direct evidence of how 2-HG drives pathogenesis of gliomas and AML remains a subject of further research. The goal of this detection interference assay is to identify whether the potential small-molecule inhibitors of IDH1 R132H or WT IDH1 confound the fluorescence readout by interfering with the detection reagent. Inhibition of the detection reagent would lead to a decrease in observed fluorescence of the product resorufin relative to the DMSO control. Compounds were screened as concentration-titration series that ranged from 76 uM to 0.15 uM. NIH Molecular Libraries Probe Production Network [MLPCN] NIH Chemical Genomics Center [NCGC] MLSCN Grant: R03 DA032129 PI Name: Dr. Lenny Dang
Detection reagent buffer was dispensed into black, solid 1536-well plates at 9 microL/well in 20 mM Tris buffer, pH 7.5, containing final concentrations of 10 mM MgCl2, 20 mM NaCl, 0.05% BSA, 2 mM beta-ME, 0.008 mM NADPH, 1 mM alpha-ketoglutarate, and 0.008 mM resorufin. Then, 23 nL of compounds or DMSO were delivered to each well using a pin tool. The fluorescence intensity was monitored on an Envision plate reader at 590 nm (Ex 540, Em 590, bodipy mirror, 10 flashes). The %Activity was determined from the corrected fluorescence values. Resorufin at 0x was included to normalize %Activity of identified inhibitors; 0x resorufin values corresponded to 100%Activity (full inhibition), while 1x resorufin values were used to normalize 0%Activity (no inhibition). Concentration-response curves were fitted to the signals arising from the resulting fluorescence. The concentration-response curves were then classified based on curve quality (r2), response magnitude and degree of measured activity, and compounds were subsequently categorized based on their curve class. […] Keywords: Isocitrate dehydrogenase, IDH1, IDH1 R132H, 2-HG, 2-hydroxyglutarate, AML, glioma, MLSMR, MLPCN, NIH Roadmap, qHTS, NCGC

outcome, inactive:
CCOC(=O)c1oc2c(CN3CCN(CCO)CC3)c(O)c(CC)cc2c(=O)c1-c1nc2ccccc2s1, Cc1ccc(-c2nn(-c3ccccc3)cc2/C=C2\SC(=S)N(CCCCCC(=O)O)C2=O)o1, COc1cc(/C=C2/C(=O)ON=C2C)ccc1OCc1ccccc1F, N#CC1=C(N)C(C#N)(C#N)[C@H](c2ccsc2)[C@H]2COCC=C12, COc1ccc(C(C(=O)NC2CCCCC2)N(C(=O)c2snc(C(N)=O)c2N)c2ccccc2OC)cc1 (centres undefined), COC(=O)c1cccc(N(C(=O)c2ccco2)C(C(=O)NC2CCCC2)c2ccco2)c1 (centres undefined), COC(=O)c1ccc(-c2c(-c3ccccc3)ncc3cc(OC)c(OC)cc23)cc1, CC(C)(C)c1ccc(S(=O)(=O)Nc2ccc(O)c(Sc3nc4ccccc4s3)c2)cc1, CC(C)N(C(=O)CSc1nc(COc2ccccc2)nc2ccccc12)C(C)C, CCCCOc1ccc(CN2C(=O)C(=O)c3cc(Br)cc(C)c32)cc1OC, CCSc1nc2sc3c(c2c(=O)n1-c1ccc(C)cc1)CCN(C)C3, COc1ccc(C(CCN(Cc2ccc(OC)c(OC)c2)C(=O)CCl)c2ccccc2)cc1 (centres undefined), COc1ccc(Cl)cc1-n1c(=S)sc2c(=O)n(-c3ccc(F)cc3)c(SCC(=O)O)nc21, COc1cc2c(-c3ccc4c(c3)OCO4)c(-c3ccsc3)oc(=O)c2cc1OC, CCC(C)(C)NC(=O)C(c1cccn1C)N(Cc1ccc(C)cc1)C(=O)Cn1nnc2ccccc21 (centres undefined), Cn1c(COc2ccc(Cl)cc2)nc2ccccc2c1=O, CCCCC(=O)NC(c1ccc(OC)c(OC)c1)c1ccc2cccnc2c1O (centres undefined), COc1ccc(/C=C2/SC(=O)N(CCCCCC(=O)Nc3ccccc3C(=O)O)C2=S)cc1, COc1ccc(/C=N/Nc2cc(N3CCOCC3)nc(C)n2)c(OC)c1, CCCc1nc2c(c(=O)c3ccccc3n2C)c(=O)n1C1CCCCCC1, Cc1ccc2nc(N3C(=O)C(O)=C(C(=O)c4ccco4)C3c3cccc(O)c3)sc2c1 (centres undefined), CCOC(=O)c1ccc(N2C(=O)c3n[nH]c(-c4ccco4)c3C2c2ccc(O)cc2)cc1 (centres undefined), CCCNc1ncnc2c1c(-c1ccccc1)cn2-c1ccc(OCC)cc1, Cc1nc(-c2ccc(Cl)cc2)sc1C(=O)CBr, Cc1cccc(N(C(=O)Cc2cccs2)C(C(=O)NC2CCCC2)c2ccsc2)c1 (centres undefined), O=C1c2cccc3cccc(c23)C(=O)N1CCCCCc1n[nH]c(=S)o1, CC(C)Nc1nc(N(c2ccccc2)c2ccccc2)nc(-n2ccnc2)n1, Cc1ccc(Nc2nc(CSc3nnc(-c4ccncc4)n3-c3ccccc3C)cs2)cc1, CCCc1[nH]nc2c1C(c1ccc(OC)c(Cn3nc(C)c(Br)c3C)c1)C(C#N)=C(N)O2 (centres undefined), CCCOc1ccc(C2c3c(-c4ccccc4O)n[nH]c3C(=O)N2Cc2cccnc2)cc1 (centres undefined), O=C(NC(Nc1nc2ccc([N+](=O)[O-])cc2s1)(C(F)(F)F)C(F)(F)F)c1ccccc1, C(=N/Nc1cc(N2CCOCC2)nc(N2CCOCC2)n1)/c1ccccc1, Cc1nc(C)c(C(=O)N(c2ccc(C)c(C)c2)C(C(=O)NCc2ccco2)c2ccccc2)s1 (centres undefined), COc1cc(/C=C2/SC(=S)N(Cc3ccccc3)C2=O)cc(OC)c1O
